Source: PubChem BioAssay
For some assays here: Results with a measured potency or affinity are listed apart. The source made the active and inactive calls. Unless noted, no rule for the calls is given here.

Tests used:
[1] = antimalarial activity against Dd2 strain (AID 2302;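 active = growth inhibition above 50% at the single 2 µM test dose, taken to imply half-maximal potency below 2 µM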;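 also: 0% = DMSO untreated growth and 100% = chloroquine plus artemisinin killed control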); settings: P. falciparum Dd2 in RBCs, LDH growth readout, 72 h; at 2 µM; active compounds read high
[2] = HepG2 cytotoxicity, primary screen, cytotoxicity control for P. falciparum antimalarial project, cell-based, ATP luminescence (AID 2303;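 active = inhibition above 50%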;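 also: 0% = DMSO wells and 100% = digitonin-killed cells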); settings: HepG2 viability, 24-48 h, at 10 µM, active compounds read high
[3] = molecular target: L-lactate dehydrogenase (Plasmodium falciparum (isolate CDC / Honduras)) (UniProt Q27743); assay: PfLDH activity inhibition – cell lysate, 3D7 strain, counter-screen for P. falciparum growth inhibition project (AID 2304);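 also: 0% = vehicle and 100% = reference inhibitor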; settings: P. falciparum 3D7 crude extract, LDH APAD/NBT absorbance; at 2 µM; active compounds read high
[4] = inhibition of 3D7 malaria parasite growth – strain 3D7 (AID 2306);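 also: 0% = DMSO wells and 100% = chloroquine plus artemisinin control wells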; settings: P. falciparum 3D7 erythrocytic growth, LDH absorbance, 72 h; at 2 µM; active compounds read high
[5] = molecular target: Calcium-dependent protein kinase 1 (Plasmodium falciparum (isolate 3D7)) (UniProt P62344); assay: PfCDPK1 kinase inhibitors, biochemical, TCAMS library (AID 1159585; cut-off not given, nearly all actives have IC50 up to about 0.98 µM;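 also: inhibitors leave more ATP so luminescence rises with inhibition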); settings: recombinant PfCDPK1, Kinase-Glo ATP depletion luminescence
[6] = molecular target: Plasmodium falciparum protein kinase 6 (PK6, PF3D7_1337100) (UniProt Q8IDW1); assay: PfPK6 kinase inhibitors, biochemical, TCAMS library (AID 1159586); settings: recombinant PfPK6, Kinase-Glo ATP depletion luminescence
[7] = molecular target: Protein kinase 7 (PK7), Plasmodium falciparum 3D7 (PF3D7_0213400) (UniProt Q7YTF7); assay: inhibition of Plasmodium PK7 catalytic activity – biochemical, TCAMS antimalarial set, Kinase-Glo luminescence (AID 1159587); settings: recombinant PfPK7, Kinase-Glo ATP depletion luminescence
[8] = molecular target: Calcium-dependent protein kinase 4 (Plasmodium falciparum (isolate 3D7)) (UniProt Q8IBS5); assay: PfCDPK4 kinase inhibitors, biochemical, TCAMS library (AID 1159588; cut-off not given, nearly all actives have IC50 up to about 0.91 µM); settings: recombinant PfCDPK4, Kinase-Glo ATP depletion luminescence
Chain of Calcium-dependent protein kinase 4 (Plasmodium falciparum (isolate 3D7)) (Q8IBS5 whole entry, looked up): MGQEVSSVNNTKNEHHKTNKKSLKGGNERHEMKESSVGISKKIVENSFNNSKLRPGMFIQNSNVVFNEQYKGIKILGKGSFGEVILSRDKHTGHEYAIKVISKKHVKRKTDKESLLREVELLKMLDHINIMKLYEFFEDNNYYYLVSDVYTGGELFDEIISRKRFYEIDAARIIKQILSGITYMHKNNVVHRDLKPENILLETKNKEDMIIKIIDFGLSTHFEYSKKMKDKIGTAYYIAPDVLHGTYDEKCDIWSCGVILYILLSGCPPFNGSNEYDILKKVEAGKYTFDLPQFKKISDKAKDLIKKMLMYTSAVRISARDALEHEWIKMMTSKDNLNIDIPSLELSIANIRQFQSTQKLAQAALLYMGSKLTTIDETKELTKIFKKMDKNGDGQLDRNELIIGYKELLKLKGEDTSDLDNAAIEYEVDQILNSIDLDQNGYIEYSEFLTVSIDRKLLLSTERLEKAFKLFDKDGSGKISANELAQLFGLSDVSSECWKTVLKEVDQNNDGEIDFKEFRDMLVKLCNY

Chain of Plasmodium falciparum protein kinase 6 (PK6, PF3D7_1337100) (Q8IDW1 1-305): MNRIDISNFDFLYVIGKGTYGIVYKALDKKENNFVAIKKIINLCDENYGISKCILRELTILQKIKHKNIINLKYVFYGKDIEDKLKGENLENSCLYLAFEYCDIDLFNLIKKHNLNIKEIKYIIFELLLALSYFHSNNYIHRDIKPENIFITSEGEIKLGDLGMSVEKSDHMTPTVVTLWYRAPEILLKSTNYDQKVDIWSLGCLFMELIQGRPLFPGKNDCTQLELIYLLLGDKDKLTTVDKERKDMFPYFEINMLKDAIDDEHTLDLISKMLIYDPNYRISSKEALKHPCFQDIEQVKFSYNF
Chain of Calcium-dependent protein kinase 1 (Plasmodium falciparum (isolate 3D7)) (P62344 whole entry, looked up): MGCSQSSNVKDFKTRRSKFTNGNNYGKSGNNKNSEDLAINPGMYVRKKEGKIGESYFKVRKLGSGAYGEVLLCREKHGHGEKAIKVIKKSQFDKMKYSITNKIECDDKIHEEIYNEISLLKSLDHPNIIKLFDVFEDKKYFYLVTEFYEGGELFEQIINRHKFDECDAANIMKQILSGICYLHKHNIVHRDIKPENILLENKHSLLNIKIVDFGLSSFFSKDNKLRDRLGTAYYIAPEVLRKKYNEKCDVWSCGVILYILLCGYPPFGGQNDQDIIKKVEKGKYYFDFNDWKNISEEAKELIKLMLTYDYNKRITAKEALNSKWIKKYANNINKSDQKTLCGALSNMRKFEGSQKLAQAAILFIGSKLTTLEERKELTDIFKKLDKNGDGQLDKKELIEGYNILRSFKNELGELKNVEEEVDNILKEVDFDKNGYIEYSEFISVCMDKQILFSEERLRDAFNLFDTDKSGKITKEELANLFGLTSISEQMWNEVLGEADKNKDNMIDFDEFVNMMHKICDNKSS
Chain of L-lactate dehydrogenase (Plasmodium falciparum (isolate CDC / Honduras)) (Q27743 whole entry, looked up): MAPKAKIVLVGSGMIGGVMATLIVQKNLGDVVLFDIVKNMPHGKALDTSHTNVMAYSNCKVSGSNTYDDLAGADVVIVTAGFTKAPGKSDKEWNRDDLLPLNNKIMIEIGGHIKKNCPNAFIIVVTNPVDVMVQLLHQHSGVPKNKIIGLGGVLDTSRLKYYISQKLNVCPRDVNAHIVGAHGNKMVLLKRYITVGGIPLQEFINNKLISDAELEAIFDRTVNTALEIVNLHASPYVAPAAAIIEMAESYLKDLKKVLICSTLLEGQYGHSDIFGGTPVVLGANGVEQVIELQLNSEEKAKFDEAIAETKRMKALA
Chain of Protein kinase 7 (PK7), Plasmodium falciparum 3D7 (PF3D7_0213400) (Q7YTF7 1-343): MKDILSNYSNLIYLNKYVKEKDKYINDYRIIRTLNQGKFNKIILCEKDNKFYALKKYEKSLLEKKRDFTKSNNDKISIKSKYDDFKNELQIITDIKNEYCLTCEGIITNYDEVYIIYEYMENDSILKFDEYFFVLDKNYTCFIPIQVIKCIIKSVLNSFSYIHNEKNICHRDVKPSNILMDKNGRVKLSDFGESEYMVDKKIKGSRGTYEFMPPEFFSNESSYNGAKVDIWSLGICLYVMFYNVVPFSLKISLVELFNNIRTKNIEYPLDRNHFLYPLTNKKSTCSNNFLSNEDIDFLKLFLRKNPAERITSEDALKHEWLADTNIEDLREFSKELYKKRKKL

O=C(NCCCCN1CCN(CC=Cc2ccccc2)CC1)c1ccc(NC(=O)c2cc(Cl)cc(Cl)c2)cc1
active: growth inhibition [1] 63% | growth inhibition [4] 100%
inactive: inhibition [2] 26% | inhibition [3] 4% | outcome [5] | outcome [6] | outcome [7] | outcome [8]

O=C(Nc1ccc(S(=O)(=O)N2CCCCCC2)cc1)c1cc(-c2ccccc2O)n[nH]1
inactive: inhibition [2] 16% | inhibition [3] 6% | outcome [5] | outcome [6] | outcome [7] | outcome [8]
active: growth inhibition [1] 76% | growth inhibition [4] 100%

CC1CCN(C(=O)CSc2nc(-c3ccc(C(C)C)cc3)no2)CC1
inactive: inhibition [2] -1% | inhibition [3] 2% | outcome [5] | outcome [6] | outcome [7] | outcome [8]
active: growth inhibition [1] 84% | growth inhibition [4] 98%

N#Cc1ccc2c(c1)CCN(CCC1CCC(NC(=O)/C=C/c3ccc(F)c4ccccc34)CC1)CC2 (stereo not given)
inactive: growth inhibition [1] 19% | inhibition [2] 29% | inhibition [3] -2% | outcome [5] | outcome [6] | outcome [7] | outcome [8]
active: growth inhibition [4] 95%

CN(C)CCNCc1ccc(-c2cccc(-c3nc4ccccc4[nH]3)c2)cc1
active: growth inhibition [1] 63% | growth inhibition [4] 101%
inactive: inhibition [2] 31% | inhibition [3] 6% | outcome [5] | outcome [6] | outcome [7] | outcome [8]

NC(=NCCCCCCCCN=C(N)Nc1ccc(Cl)cc1)Nc1ccc(Cl)cc1
inactive: inhibition [2] 10% | inhibition [3] -5% | outcome [5] | outcome [6] | outcome [7] | outcome [8]
active: growth inhibition [1] 89% | growth inhibition [4] 93%

Cc1ccc(C)c(S(=O)(=O)Nc2ccc(Br)cc2C(=O)Nc2cccc(C(F)(F)F)c2)c1
active: growth inhibition [1] 98% | inhibition [2] 56% | growth inhibition [4] 81%
inactive: inhibition [3] -7% | outcome [5] | outcome [6] | outcome [7] | outcome [8]

CCOc1ccc(C(C)NC(=O)Cc2ccccc2F)cc1OCC (stereo not given)
inactive: growth inhibition [1] 44% | inhibition [2] 15% | inhibition [3] 6% | outcome [5] | outcome [6] | outcome [7] | outcome [8]
active: growth inhibition [4] 96%

COc1ccc(CNC(=O)c2cc3c(=O)n4ccccc4nc3n(CCc3ccccc3)c2=N)cc1
active: growth inhibition [4] 99%
inactive: growth inhibition [1] 22% | inhibition [2] 26% | inhibition [3] -4% | outcome [5] | outcome [6] | outcome [7] | outcome [8]

Cn1cnc(CCNC(=O)c2ccc(-c3cccc(-c4nc5ccccc5[nH]4)c3)cc2)c1
inactive: growth inhibition [1] 14% | inhibition [2] 1% | inhibition [3] 2% | outcome [5] | outcome [6] | outcome [7] | outcome [8]
active: growth inhibition [4] 93%
